The values below come from PubChem BioAssay (NCI).

The panel holds about 83,000 compounds, 20% with a hit somewhere; the sample as a whole holds those more often.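 Testing used 96-well plates and a 48-hour single-concentration exposure. Example: -40 means 40% of the starting cells died.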 Values without a mark were called inactive. Activity calls are given as the source filed them. How the source made its calls: active means growth percent below 10; inactive means the rest.

What all share (assay): NCI-60 one-dose screen, 48 h (100 = growth as untreated, 0 = no growth, -100 = all killed)
What all share (details): 10 µM unless noted

Experiment [1] relates to T-47D breast.
The test system of experiment [2] is BT-549 breast.
The subject of experiment [3] is MDA-MB-435 melanoma.
For experiment [4], the system named is SW-620 colon.
In experiment [5] the test system is MCF7 breast.
In experiment [6] the test system is HCT-116 colon.
In experiment [7] the test system is HCC-2998 colon.
Experiment [8] relates to KM12 colon.

For `C=C1C(=O)O[C@H]2[C@H]1CC/C(COC(=O)CCSSCCC(=O)OC/C1=C/CC[C@@]3(C)O[C@H]3[C@H]3OC(=O)C(=C)[C@@H]3CC1)=C\CC[C@@]1(C)O[C@@H]21`, the growth in experiment [1] is -8.54% (active); in experiment [2], -78.5% (active); in experiment [3], 10.8%; in experiment [4], -77.7% (active); in experiment [5], -49.4% (active); in experiment [6], -90.2% (active). Further, the growth was 67% in experiment [7] and 51.6% in experiment [8].
For `Cc1c(C(=O)N[C@@H](Cc2ccccc2)C(=O)C(=O)NCc2ccc(F)cc2)[nH]c2ccccc2c1=O`, the growth in experiment [1] was 103%; in experiment [2], 110%; in experiment [3], 101%; in experiment [4], 97.5%; in experiment [5] it was 91.2%; in experiment [6], 99.9%. The figures for the growth in experiment [7] and in experiment [8] were 93.8% and 101%, respectively.
For `Cc1nc2ccccc2c(/C=C/c2ccc(Cl)cc2)c1C(=O)/C=C/c1cccs1`, the growth is 50.1% in experiment [1]; 90.9% in experiment [2]; 89.3% in experiment [3]; 72.4% in experiment [4]; 41.9% in experiment [5]; 33.9% in experiment [6]. In addition, the growth is 73.5% in experiment [7] and 81.5% in experiment [8].
On to `C=C1CC[C@@]2(C#N)[C@H]3[C@H](CC[C@@H]2C)[C@@H](C)C[C@@H](CC(C)(C)C#N)[C@H]13`, for which the growth in experiment [1] was 21.5%; in experiment [2] it was 50.4%; in experiment [3], 35.9%; in experiment [4], 49.9%; in experiment [5], 21.1%; in experiment [6], 14.5%. Also, the growth is 37.3% in experiment [7] and 35.7% in experiment [8].
Turning to `COc1ccc(-c2ncnc3c2ncn3CC#CCCl)cc1`, the growth is 53.1% in experiment [1]; 50.1% in experiment [2]; 40.2% in experiment [3]; 48.9% in experiment [4]; 35.7% in experiment [5]; 52.5% in experiment [6]. In addition, the growth in experiment [7] was 84.8%; in experiment [8], 72.6%.
For the compound `CCCC1CCC(O)(C(C)(O)C(=O)NC2C(=O)N3NCCCC3C(=O)N(O)C(C)C(=O)N3NCCCC3C(=O)N3NCC(O)CC3C(=O)NC(C)C(=O)OC2C(C)C)OC1CC` (stereo not given), the growth in experiment [1] is -77.8% (active); in experiment [2], -67.3% (active); in experiment [3] it was -74.6% (active); in experiment [4] it was -97.3% (active); in experiment [5] it was -83% (active); in experiment [6] it was -57.2% (active). Further, the growth is -93.6% (active) in experiment [7] and -88.5% (active) in experiment [8].
`CSc1nc2ccc(C)cc2cc1/C=N/O`: the growth in experiment [1] is 71%; in experiment [2], 73.2%; in experiment [3] it was 91.5%; in experiment [4], 85.6%; in experiment [5], 86.3%; in experiment [6], 81.1%. Moreover, the growth in experiment [7] was 96.6%; in experiment [8], 93.7%.
Turning to `CNc1nc2c(s1)C(c1cccc(F)c1)CC(=O)N2` (stereo not given), the growth was 94.8% in experiment [1]; 94.5% in experiment [2]; 99.9% in experiment [3]; 102% in experiment [4]; 95.2% in experiment [5]; 99.8% in experiment [6]. Also, the growth in experiment [7] is 104%; in experiment [8], 101%.
With `CN(C)CCCNc1nc2ccccc2c2c(=O)c3cc(F)ccc3sc12`, the growth in experiment [1] is 43.1%; in experiment [2], 100%; in experiment [3], -79.7% (active); in experiment [4], -51.4% (active); in experiment [5], 18.5%; in experiment [6], -47% (active). Also, the growth in experiment [7] is -80.4% (active); in experiment [8] it was 3.81% (active).
Take `O=C(Cc1ccc(F)c(Cl)c1)Nc1cc(C2(C(F)(F)F)CC2)nn1CC1CCCCC1`: the growth was -0.285% (active) in experiment [1]; 5.11% (active) in experiment [2]; 3.02% (active) in experiment [3]; 12.6% in experiment [4]; -0.278% (active) in experiment [5]; 5.8% (active) in experiment [6]. Further, the growth was 14.9% in experiment [7] and 0.921% (active) in experiment [8].
Regarding `Nc1nn(C(=O)Nc2ccc(Cc3ccccc3)cc2)c2ccc(Cl)cc12`, the growth is 41.4% in experiment [1]; 55.9% in experiment [2]; 53.3% in experiment [3]; 81.8% in experiment [4]; 20.7% in experiment [5]; 42.5% in experiment [6]. Also, the growth is 2.27% (active) in experiment [7] and 66.2% in experiment [8].
Consider `COc1c(B(O)O)cc(C)cc1-c1nc2ccc3[nH]ncc3c2c2c1CCCC2`, for which the growth was 78.5% in experiment [1]; 24.2% in experiment [2]; 22.5% in experiment [3]; 8.73% (active) in experiment [4]; 54.6% in experiment [5]; 21.3% in experiment [6]. Also, the values for the growth in experiment [7] and in experiment [8] were 62.9% and 30.6%, respectively.
On to `Cc1nn(-c2ccccc2)c2c1N=c1s/c(=C\c3ccc(C(F)(F)F)cc3)c(=O)n1CN2`, for which the growth in experiment [1] is 54%; in experiment [2], 72.2%; in experiment [3] it was 61.4%; in experiment [4] it was 75.7%; in experiment [5], 56.9%; in experiment [6], 27.8%. The growth in experiment [7] was 74.2%; in experiment [8], 97.2%.
Consider `Cc1ccc(C(=O)NN2C(=O)CSC2c2cccc([N+](=O)[O-])c2)cn1` (stereo not given), for which the growth in experiment [1] is 96.1%; in experiment [2], 104%; in experiment [3] it was 97%; in experiment [4] it was 98.3%; in experiment [5] it was 112%; in experiment [6], 99.6%. Also, the growth in experiment [7] was 84%; in experiment [8], 106%.
In the case of `O=C(O)CCC(=O)Nc1nnc(-c2ccccc2)s1`, the growth in experiment [1] is 94.3%; in experiment [2], 102%; in experiment [3], 100%; in experiment [4] it was 108%; in experiment [5], 79.9%; in experiment [6], 103%. Also, the growth in experiment [7] is 102%; in experiment [8], 103%.
As for `COc1ccc(-c2[nH]c3ccc(OC)cc3c2/C=C(\C#N)S(=O)(=O)c2ccccc2)cc1`, the growth in experiment [1] was 34.4%; in experiment [2], 46.6%; in experiment [3] it was 1.86% (active); in experiment [4], 32.8%; in experiment [5], 7.23% (active); in experiment [6], 19.4%. In addition, the results for the growth in experiment [7] and in experiment [8] were -19.7% (active) and 10.8%, respectively.
Regarding `[O-][n+]1c2ccccc2[n+]([O-])c2c3ccccc3[nH]c21`, the growth in experiment [1] is 2.23% (active); in experiment [2], 81.3%; in experiment [3], 110%; in experiment [4], 45.4%; in experiment [5], 19.4%; in experiment [6], 10.3%. Further, the figures for the growth in experiment [7] and in experiment [8] were 69.2% and 90.1%, respectively.
Regarding `CCCCNc1nc(NN2C(=O)c3cccc4cccc(c34)C2=O)nc(-n2cnc3ccccc32)n1`, the growth in experiment [1] is 74.7%; in experiment [2] it was 98.8%; in experiment [3] it was 99.2%; in experiment [4], 109%; in experiment [5], 72.6%; in experiment [6], 88.3%. The growth was 105% in experiment [7] and 25.4% in experiment [8].
`CCOC(=O)c1cn2ncnc(Oc3ccc(NC(=O)NCCN(CC)CC)c(Cl)c3)c2c1C`: the growth in experiment [1] is 45.4%; in experiment [2], 81.9%; in experiment [3], 9.11% (active); in experiment [4], 28.7%; in experiment [5], 58.1%; in experiment [6] it was 36.5%. In addition, the growth in experiment [7] is 68.3%; in experiment [8], 96.4%.
On to `COc1ccc(-n2c(N)c(-c3nc4ccccc4[nH]3)cc(C#N)c2=O)cc1`, for which the growth in experiment [1] is 77.8%; in experiment [2], 75.1%; in experiment [3], 99.3%; in experiment [4], 106%; in experiment [5], 87.7%; in experiment [6] it was 88.2%. Besides, the values for the growth in experiment [7] and in experiment [8] were 108% and 99.9%, respectively.
`CCOC(=O)c1cn2ncnc(Oc3ccc(NC(=O)NCCN4CCN(C)CC4)c(Cl)c3)c2c1C`: the growth in experiment [1] is 25.5%; in experiment [2], 77.8%; in experiment [3], 40.7%; in experiment [4], 69%; in experiment [5], 65.5%; in experiment [6] it was 45.3%. Moreover, the growth in experiment [7] was 89.2%; in experiment [8], 91.4%.
Consider `c1ccc(-c2nc3sc(-c4ccccc4)cn3n2)cc1`, for which the growth in experiment [1] is 36.7%; in experiment [2] it was 99.9%; in experiment [3] it was 99.2%; in experiment [4], 94.9%; in experiment [5] it was 38.3%; in experiment [6], 88.9%. The growth was 104% in experiment [7] and 81.1% in experiment [8].
Regarding `CCCCCCN(CCCCCC)c1ccc(/C=C2/SC(=O)NC2=O)c(C)c1`, the growth in experiment [1] was 77.2%; in experiment [2] it was 98.3%; in experiment [3], 82.1%; in experiment [4] it was 88.6%; in experiment [5], 79.2%; in experiment [6], 63.7%. In addition, the growth in experiment [7] was 67.4%; in experiment [8] it was 80.3%.
Regarding `Cc1cc(-c2cc(C)c(N)cc2C)c(C)cc1N`, the growth in experiment [1] is 90.4%; in experiment [2], 92.3%; in experiment [3], 6.88% (active); in experiment [4] it was 100%; in experiment [5], 80.7%; in experiment [6], 78.8%. The growth in experiment [7] was 104%; in experiment [8], 75.2%.
For the compound `Nc1nc2ccccc2c2c(=O)c3cc(F)ccc3sc12`, the growth was 84.3% in experiment [1]; 106% in experiment [2]; 98.6% in experiment [3]; 107% in experiment [4]; 34.4% in experiment [5]; 99.4% in experiment [6]. Further, the growth in experiment [7] is 96.6%; in experiment [8], 99%.
Turning to `CC(=O)OC[C@H]1OC(Sc2sc(C(=O)c3ccc(Br)cc3)c(N)c2-c2nc3ccccc3s2)[C@H](OC(C)=O)[C@@H](OC(C)=O)[C@H]1OC(C)=O` (stereo not given in full), the growth was 67.4% in experiment [1]; 90.2% in experiment [2]; 91.7% in experiment [3]; 104% in experiment [4]; 94.6% in experiment [5]; 91.3% in experiment [6]. Also, the growth in experiment [7] is 98.8%; in experiment [8], 95.7%.
Turning to `COc1nc2ccccc2cc1-c1nc2c(cnn2-c2ccc(Br)cc2)c(=O)[nH]1`, the growth in experiment [1] was 24.2%; in experiment [2] it was 50%; in experiment [3] it was -74.8% (active); in experiment [4], 19.5%; in experiment [5] it was 22.1%; in experiment [6], 23.1%. In addition, the growth is 51.1% in experiment [7] and 18.3% in experiment [8].
With `NC[C@@H]1O[C@H](O[C@@H]2[C@@H](CO)OC(O[C@@H]3[C@@H](O)[C@H](N)C[C@H](N)[C@H]3OC3O[C@H](CN)[C@@H](O)[C@H](O)[C@H]3N)[C@@H]2O)[C@H](N)[C@@H](O)[C@@H]1O` (stereo not given in full), the growth in experiment [1] is 115%; in experiment [2], 109%; in experiment [3], 102%; in experiment [4], 109%; in experiment [5] it was 103%; in experiment [6], 102%. For the same compound, the growth in experiment [7] is 108%; in experiment [8], 110%.
As for `COc1ccc(C2=Nn3c(nnc3-c3cc(Cl)cc(Cl)c3Cl)SC2)cc1`, the growth in experiment [1] is 68.6%; in experiment [2], -31.2% (active); in experiment [3], -46.7% (active); in experiment [4] it was 20.2%; in experiment [5], 7.11% (active); in experiment [6], -27% (active). The growth in experiment [7] is -57.9% (active); in experiment [8], 6.48% (active).
For the compound `CN(C)CCS(=O)(=O)Nc1cc(-c2ccc3ncc(C#N)c(Nc4ccc(F)c(Cl)c4)c3c2)cnc1Cl`, the growth in experiment [1] was -30.5% (active); in experiment [2], -60.2% (active); in experiment [3] it was -76.8% (active); in experiment [4], -11.1% (active); in experiment [5], 0.35% (active); in experiment [6], -51.6% (active). Also, the growth in experiment [7] is -83.3% (active); in experiment [8], -25.4% (active).
